Source: PubChem
This is a sample that favours compounds with a hit; in the whole collection about 2.4% have one here.
Cruzain inh noDet – qHTS Assay for Promiscuous and Specific Inhibitors of Cruzain (without detergent) | purified cruzain, Z-FR-AMC fluorescence, no detergent | Potency, µM, inactives show max response, negative = inhibition, usual class: inhibitors | AID 1476, 2009 | 2.3% of 200,000 active;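 also: plate controls were enzyme without inhibitor for no effect and buffer without enzyme for full effect; nearly all actives have a fitted effect of over 40% in size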
Target sequence (P25779 123-467 limits assumed): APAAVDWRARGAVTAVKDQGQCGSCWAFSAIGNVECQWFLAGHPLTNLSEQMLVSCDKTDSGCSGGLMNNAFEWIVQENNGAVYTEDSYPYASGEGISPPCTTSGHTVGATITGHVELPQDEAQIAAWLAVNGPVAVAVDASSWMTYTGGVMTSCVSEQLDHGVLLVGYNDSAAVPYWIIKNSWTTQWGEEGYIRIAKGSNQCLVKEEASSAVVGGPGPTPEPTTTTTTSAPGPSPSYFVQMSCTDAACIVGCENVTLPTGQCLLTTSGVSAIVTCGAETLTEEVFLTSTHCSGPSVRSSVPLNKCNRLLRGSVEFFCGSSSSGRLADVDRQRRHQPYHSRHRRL
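Detergent-free condition (0.00005% Triton X-100) in acetate buffer pH 5.5 with DTT. 1.5 nM enzyme and compound were pre-mixed 15 min, then 2 uM Z-FR-AMC substrate added; reaction progress from fluorescence change between first and third reads (60 s).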
Cruzain inh Det – qHTS Assay for Promiscuous and Specific Inhibitors of Cruzain (with detergent). Potency, µM, for the others: max response, negative = inhibition, hits mostly inhibitors. 0.43% of 200,000 active. purified cruzain, Z-FR-AMC fluorescence, 0.01% Triton;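 also: plate controls were neutral wells for no effect and buffer without enzyme for full effect; nearly all actives have a fitted effect of over 40% in size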
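Enzyme 1.5 nM, Z-FR-AMC 2 uM, NaOAc 100 mM pH 5.5, DTT 5 mM, Triton X-100 0.01%; 15 min RT compound preincubation; kinetic ex360/em450, 60 s delta.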
Starred values were filed as active, the others as inactive; ? = inconclusive; ! = repeats disagree. Calls follow the shape of the dose curve; as a rule, active = well fitted curve in the direction sought with a large enough effect; inconclusive = small, poorly fitted or top-dose-only effect, or another doubt; inactive = no such curve, though single readings can be large; an effect the other way counts as inactive or inconclusive. Potency is read from the fitted curve at half-maximal effect.

SMILES	Cruzain inh noDet	Cruzain inh Det
CC(=O)Nc1cccc(NC(=O)CSc2ccc(-c3sc(-c4ccccc4)nc3C)nn2)c1	?	-6%
CCOc1ccc(Nc2nc(-c3cccc(Cl)c3)c3c(n2)-c2ccccc2OC3)cc1	-1%	-5%
COc1ccc(C(=O)NCC(=O)OCC(=O)Nc2cc(OC)ccc2OC)cc1	-18%	?
COc1cc(/C=N/NC(=S)Nc2cccc(S(=O)(=O)N(C)C)c2)ccc1O	-8%	-18%
Cc1ccc(C(=O)c2c(N)c(-c3nc(-c4ccc5c(c4)OCO5)cs3)c3ccccn23)cc1C	1.6µM*	-4%
Cc1ccc(NC(=O)Cn2c(-c3nonc3N)nc3ccccc32)cc1Cl	7.9µM*	0%
N#Cc1c(N2CCCC(O)C2)nc(N)c2c(N)nc3c(c12)CC(=O)N3C12CC3CC(CC(C3)C1)C2 (configuration not stated)	2%	-15%
COc1ccc(NC(=O)c2cc(-c3ccccc3OC)on2)cc1	-10%	-6%
Cc1cccc(N2C(=O)N(Cc3cccc(C#N)c3)c3ccccc3S2(=O)=O)c1	?	-5%
S=C(NCc1ccc2c(c1)OCO2)Nc1ccc(-c2nc3ccccc3[nH]2)cc1	20µM*	-11%
Cc1cccc(N2C(=O)c3cccc4c(N5CCCCC5)c([N+](=O)[O-])cc(c34)C2=O)c1C	?	-6%
Cc1ccccc1C(=O)NC(NC(=S)Nc1ccc(S(N)(=O)=O)cc1)C(Cl)(Cl)Cl (configuration not stated)	-27%	13µM*
Cc1cccn2c(=O)c(/C=C(\C#N)c3nc4ccccc4n3C)c(Oc3ccc(Cl)cc3)nc12	-7%	-1%
CSc1nc2ccccc2cc1/C=C(\C#N)c1ccc(Cl)c(Cl)c1	25µM*	0%
Oc1ccc(C=Nc2cccc3ncccc23)c(O)c1	-7%	-3%
COc1cc(OC)c(NC(=O)N2CC=C(c3c[nH]c4ccccc34)CC2)cc1Cl	20µM*	-9%
Cc1ccc(C(=O)Nc2ccc(OCc3ccccc3)cc2)cc1[N+](=O)[O-]	13µM*	-2%
O=Nc1c(O)n(Cc2ccc(Cl)cc2)c2ccccc12	-14%	-16%
Nc1nonc1-c1nc2ccccc2n1CC(=O)Nc1ccc(F)cc1	-5%	-2%
COc1ccc(Cl)cc1NC(=O)CSc1nc(N2CCCCC2)nc(N2CCCCC2)n1	16µM*	6%
COc1ccc(-c2noc(COc3cc(C)ccc3C)n2)cc1OC	?	-9%
COc1ccc(-c2noc(Cn3c(=O)c4ccccc4n(CC(=O)Nc4cccc(C(F)(F)F)c4)c3=O)n2)cc1	16µM*	-3%
COc1cc(/C=N/NC(N)=S)ccc1OCc1ccc(C)cc1	1µM*	2.2µM*
Nc1nonc1-c1nc2ccccc2n1CC(=O)N/N=C\c1ccc(-c2ccc(Cl)cc2)o1	4µM*	-4%
O=C(CN1C(=O)CSc2ccc(S(=O)(=O)N3CCCCC3)cc21)NCc1ccc(F)cc1Cl	5%	7%
SMILES	Cruzain inh noDet	Cruzain inh Det
COc1ccc2c(c1)Cc1sc(NC(=O)c3ccc(Cl)cc3)nc1-2	3.2µM*	-7%
Cc1cc(N2CCN(C)CC2)nc2ccc(NC(=O)Nc3ccccc3Br)cc12	22%	-2%
Cc1sc(-c2cc3ccccc3oc2=O)nc1-c1ccc(Cl)cc1	8%	1%
COc1cc(NC(=O)CSC2=Nc3ccccc3N=C(c3ccc(F)cc3)C2)cc(OC)c1	4%	-1%
CCOC(=O)Cc1csc(N/N=C/c2ccccc2)n1	1%	-7%
Cc1c(Cl)cccc1NC(=O)CSc1ncc(S(=O)(=O)c2ccc(C(C)C)cc2)c(=O)[nH]1	?	28µM*
Cc1ccc(N2C(=O)C(CC(=O)Nc3cccc(F)c3)N(CCc3ccccc3F)C2=O)cc1 (configuration not stated)	0%	-8%
Cc1ccc(-n2nc3c(c2NC(=O)/C=C\c2ccc4c(c2)OCO4)CSC3)c(C)c1	25µM*	-6%
CNc1oc(-c2ccc(Cl)cc2)nc1P(=O)(c1ccccc1)c1ccccc1	?	13µM*
C=C(C)Cn1c(SCC)nc2ccccc2c1=O	-4%	-6%
NC(=S)N=Nc1c(O)n(Cc2ccc(F)cc2)c2ccccc12	?	13µM*
COc1cc(-c2nc3ccc(C)cn3c2Nc2ccc(Cl)cc2)ccc1O	23%	-13%
O=C1C=C(Nc2ccc(Cl)cc2)C(=O)N1c1ccc(Cl)cc1	6.3µM*	1%
CCC(=O)Nc1ccc(Nc2ccccc2)cc1	-10%	0%
COc1ccc(C(=O)Nc2ccc3c(c2)CCCN3S(=O)(=O)c2ccc(C)cc2)cc1	?	-3%
CSc1cc(-c2ccccc2)n(Cc2c(Cl)cccc2Cl)c(=O)c1C#N	10µM*	0%
Cc1cc(C)c2nc3c(c([C@H](O)C4CCCCN4)c2c1)CC/C3=C/c1ccc(Cl)cc1 (some centres not stated)	-1%	6%
CC(=O)Nc1ccc(NC(=O)c2ccc3c(c2)CCN3S(=O)(=O)c2ccc(C)cc2)cc1	12%	0%
CCC(=O)N1c2ccccc2CC1C(=O)NCCc1cc(OC)c(OC)c(OC)c1 (configuration not stated)	0%	6%
Cc1cccc(C)c1OCC(=O)N/N=C/c1cccn1C	-9%	-6%
O=C(COc1ccccc1)Nc1ccc([N+](=O)[O-])cc1	-6%	0%
Cc1cc(NC(=O)COC(=O)[C@H](Cc2c[nH]c3ccccc23)NC(=O)c2ccc(F)cc2)no1	?	14µM*
Cc1ccccc1OCc1nc(-c2ccc(NC(=O)c3ccco3)cc2)no1	2%	-5%
CSc1nc2ccccc2cc1/C=C(\C#N)c1ccccc1	-2%	-10%
CN(C)c1ccc(CNc2nc(-c3ccco3)nn2S(=O)(=O)c2ccc3ccccc3c2)cc1	?	-3%
SMILES	Cruzain inh noDet	Cruzain inh Det
CC1=Nc2cc(C(=O)NCCc3ccc(Cl)cc3)ccc2Sc2ccc(C)cc21	10µM*	-2%
COc1ccc(C)cc1N(C(=O)c1cccc(F)c1)c1nc2ccccc2s1	?	-7%
Cc1cn2c(=O)cc(COC(=O)c3ccc(NC(=O)COc4ccc(C)c(C)c4)cc3)nc2s1	1%	0%
Oc1ccc2ccccc2c1/C=N/n1cnnc1	-18%	-11%
O=C(CSc1nc2ccccc2s1)N1c2ccccc2Sc2ccc(Cl)cc21	16µM*	5%
CCOC(=O)N1C2C=C(C)[C@@H]2[C@@H]2CC(=O)N21 (some centres not stated)	13µM*	14µM*
O=C(N/N=C\c1ccc(F)cc1)c1cc(OCC(F)(F)F)ccc1OCC(F)(F)F	12%	-3%
COc1ccc(/C=C/C(=O)Oc2ccc(/C=N/NC(=O)COc3c(C)cccc3C)cc2)cc1	7.9µM*	3%
COc1ccc2c(c1)c1c(c(=O)n(-c3ccc(OC)c(OC)c3)c(=O)n1CC(=O)N1CCCC1)n2C	-13%	3%
COc1ccc2c(c1[N+](=O)[O-])CCC/C2=N/OC(=O)c1cccc2ccccc12	20µM*	-2%
COc1ccc2ccc(=O)oc2c1CC=C(C)C	4%	-10%
c1ccc(Nc2ccccc2)cc1	0%	-2%
Cc1cc(N=Cc2c(O)n(-c3ccc4c(c3)OCO4)c(=O)c3ccccc23)ccn1	-24%	-9%
